In PubChem BioAssay (EPA / NIEHS) one finds AC50 and outcome data, which are given here for 39 molecules.

Values joined by “and” are separate entries in the source; they are usually repeats but may differ in a detail not shown here. Equal entries are not always repeated. The source holds several records for some structures; these can differ, active in one and inactive in another. Active and inactive are the calls of the source. Rule for the calls: active = hit-call score of the fitted dose curve at least 0.9, where 1 is the maximum; inactive = score below 0.9.

Read-out in the assay: CD69, CD69 (gene 969)
The assay can be described thus: BSK_SAg_CD69: BioMAP Diversity Plus: SAg Assay for CD69 Biomarker Activity (AID 2283089). As to conditions: primary human HUVEC with PBMC; actives raise or lower the signal. The procedure:
BSK_SAg is a cell-based, multiplexed-readout assay that uses umbilical vein endothelium and peripheral blood mononuclear cells, a human vascular primary cell co-culture, with measurements taken at 24 hours after chemical dosing in a 96-well plate.BSK_SAg_CD69 is one of 10 assay component(s) measured or calculated from the BSK_SAg assay. It is designed to make measurements of enzyme-linked immunosorbent assay, a form of binding reporter, as detected with fluorescence intensity signals by Enzyme-linked immunosorbent assay technology.Data from the assay component BSK_SAg_CD69 was analyzed into 1 assay endpoint. This assay endpoint, BSK_SAg_CD69, was analyzed with bidirectional fitting relative to DMSO as the negative control and baseline of activity. Using a type of binding reporter, gain or loss-of-signal activity can be used to understand changes in the signaling as they relate to the gene CD69. Furthermore, this assay endpoint can be referred to as a primary readout, because this assay has produced multiple assay endpoints where this one serves a signaling function. To generalize the intended target to other relatable targets, this assay endpoint is annotated to the cytokine intended target family, where the subfamily is inflammatory factor.
The levels of cell surface (or secreted, indicated by the prefix "s") biomarker endpoints were measured by ELISA. Overt cytotoxicity to cells in confluent adherent cultures (all systems other than the BT system) was assessed by measuring total protein levels using sulforhodamine B (SRB) staining in parallel cultures at the time of biomarker measurements, indicated as SRB endpoints. For proliferation assays for adherent cell types, individual cell types are cultured at sub-confluence and relative cell numbers quantified by SRB staining at time points optimized for each system (48 h: 3C and CASM3C systems; 72 h: BT and HDF3CGF systems; 96 h: SAg system). SRB was performed by staining cells with 0.1% SRB after fixation with 10% TCA and reading wells at 560 nm.Viability and proliferation of PBMC (T cells) was quantified by Alamar Blue reduction for the SAg and BT systems. For PBMC viability (referred to as PBMC Cytotoxicity within the assay endpoint names), cells were plated (75,000/well in a 96-well plate) and then chemical samples added for 1 h before addition of activators, SEB and TSST-1 (20 ng/mL final concentration each). Cells were incubated for 90 h. Then, Alamar Blue (20 uL/well) (Invitrogen, Cat DAL1100) was added for 6 h, and the plates were read with a fluorescence microplate reader at 546/580 nm (excitation/emission). For PBMC proliferation, cells were plated and activated as above but incubated for only 16 h prior to addition of Alamar Blue. Plates were read after 6 h.
For `CNc1cnn(-c2cccc(C(F)(F)F)c2)c(=O)c1Cl`, the AC50 is 29.1 µM (active).

Regarding `Cc1cc(C2CC2)nc(Nc2ccccc2)n1`, the AC50 is 28.2 µM (active).

With `COP(=O)(OC)OC(Br)C(Cl)(Cl)Br` (stereo not given), the AC50 is 30.1 µM (active).

On to `Cc1nn(-c2cc(NS(C)(=O)=O)c(Cl)cc2Cl)c(=O)n1C(F)F`, for which the outcome was inactive.

Turning to `CC[C@H](C)[C@H]1O[C@]2(C=C[C@@H]1C)C[C@@H]1C[C@@H](C/C=C(\C)[C@@H](O[C@H]3C[C@H](OC)[C@@H](O[C@H]4C[C@H](OC)[C@@H](NC)[C@H](C)O4)[C@H](C)O3)[C@@H](C)/C=C/C=C3\CO[C@@H]4[C@H](O)C(C)=C[C@@H](C(=O)O1)[C@]34O)O2`, the AC50 was 4.17 µM (active).

For `CCOP(=S)(OCC)Oc1ccc([N+](=O)[O-])cc1`, the AC50 was 32.4 µM (active).

Take `CCC(=NOC/C=C/Cl)C1=C(O)CC(C2CCOCC2)CC1=O` (stereo not given): the result was inactive.

As to `CCCOc1nn(C(=O)NS(=O)(=O)c2ccccc2C(=O)OC)c(=O)n1C`, the result was inactive.

As to `CC(C)[C@H](C(=O)O[C@H](C#N)c1cccc(Oc2ccccc2)c1)c1ccc(Cl)cc1`, the result was inactive.

As for `CCOP(=S)(OCC)Oc1ccc2c(C)c(Cl)c(=O)oc2c1`, the outcome was inactive.

Consider `N#CSCSC#N`, for which the concentration at half-maximal activity (AC50) is 7.16 µM (active).

Regarding `CN(C)NC(=O)CCC(=O)O`, the result was inactive.

Take `CNC(=O)Oc1cccc2c1OC(C)(C)O2`: the result was inactive.

In the case of `Cc1ccn2nc(S(=O)(=O)Nc3c(F)cccc3F)nc2n1`, the result was inactive.

In the case of `CSC1=N[C@@](C)(c2ccccc2)C(=O)N1Nc1ccccc1`, the AC50 is 11.5 µM (active).

`CCCSP(=O)(OCC)Oc1ccc(Br)cc1Cl` (stereo not given): the AC50 is 27.8 µM (active).

Consider `CN(C)[C@@H]1C(=O)C(C(N)=O)=C(O)[C@@]2(O)C(=O)C3=C(O)c4c(O)cccc4[C@@](C)(O)[C@H]3[C@H](O)[C@@H]12`, for which the AC50 was 5.09 µM (active) and the result was inactive.

In the case of `CCOP(=S)(OCC)Oc1cc(C)nc(C(C)C)n1`, the result was inactive.

For the molecule `FC(F)C(F)(F)OCC(Cn1cncn1)c1ccc(Cl)cc1Cl` (stereo not given), the AC50 was 30 µM (active).

On to `COP(=O)(OC)SCn1c(=O)oc2cc(Cl)cnc21`, for which the AC50 was 20 µM (active).

On to `CCOP(=S)(OCC)OC(Cl)C(Cl)(Cl)Cl` (stereo not given), for which the concentration at half-maximal activity (AC50) is 28.6 µM (active).

As to `CCOP(=S)(Oc1cnc(C(C)(C)C)nc1)OC(C)C` (stereo not given), the half-maximal activity concentration (AC50) was 30 µM (active).

`CCC(=O)Nc1ccc(Cl)c(Cl)c1`: the result was inactive.

Regarding `Nc1c(Cl)cc([N+](=O)[O-])cc1Cl`, the outcome was inactive.

As for `CCOC(=O)COc1cc(-c2nn(C)c(OC(F)F)c2Cl)c(F)cc1Cl`, the AC50 was 3.97 µM (active).

Turning to `CC(C)=CC1C(C(=O)OCN2C(=O)C3=C(CCCC3)C2=O)C1(C)C` (stereo not given), the AC50 is 20 µM (active).

For the molecule `O=C(O)c1cc(Oc2ccc(C(F)(F)F)cc2Cl)ccc1[N+](=O)[O-]`, the result was inactive.

On to `CC(COc1ccc(Oc2ccccc2)cc1)Oc1ccccn1` (stereo not given), for which the outcome was inactive.

Take `CCCCSP(=O)(SCCCC)SCCCC`: the AC50 is 31.5 µM (active).

In the case of `CCCCOC(=O)[C@@H](C)Oc1ccc(Oc2ccc(C#N)cc2F)cc1`, the outcome was inactive.

For `CCc1cccc(CC)c1N(COC)C(=O)CCl`, the AC50 was 15.4 µM (active).

Consider `CC(C)N(C(=O)SCC(Cl)=C(Cl)Cl)C(C)C`, for which the AC50 is 36.6 µM (active).

`CC1(C(=O)Nc2ccc(O)c(Cl)c2Cl)CCCCC1`: the result was inactive.

For `O=[N+]([O-])c1cc(C(F)(F)F)c(Cl)c([N+](=O)[O-])c1Nc1ncc(C(F)(F)F)cc1Cl`, the AC50 was 1.91 µM (active) and 3.73 µM (active).

`COc1cccc(C(=O)NN(C(=O)c2cc(C)cc(C)c2)C(C)(C)C)c1C`: the result was inactive.

`CCc1cnc(C2=NC(C)(C(C)C)C(=O)N2)c(C(=O)O)c1` (stereo not given): the outcome was inactive.

With `COP(=O)(NC(C)=O)SC` (stereo not given), the result was inactive.

As to `CCCSP(=O)(OCC)SCCC`, the result was inactive.

With `CSc1nnc(C(C)(C)C)c(=O)n1N`, the outcome was inactive.

For orientation: AC50 means the midpoint of the concentration-response curve, whichever way the signal moves.
